Measurements: PubChem BioAssay (NCATS)
Calls of active or inactive are those of the source. The call rests on the fitted dose curve.

Assay: qHTS drug screen for cell cycle checkpoint inhibitors in PARPi-resistant BRCA-mutant ovarian cancer cell lines. (AID 1963452)
Details: PEO1/OlaR viability, CellTiter-Glo luminescence, 96 h; for Z-AUC: stronger effect = lower value
Source text: Women's Malignancies Branch, Center for Cancer Research (CCR),
National Cancer Institute (NCI), National Institutes of Health (NIH), Bethesda, MD
Poly (ADP-ribose) polymerase inhibitors (PARPis) have changed the treatment paradigm in breast cancer gene (BRCA) - mutant high-grade serous ovarian carcinoma (HGSC). However, most patients eventually develop resistance to PARPis, highlighting an unmet need for improved therapeutic strategies. Using high-throughput drug screens, we identified ataxia telangiectasia and rad3-related protein/checkpoint kinase 1 (CHK1) pathway inhibitors as cytotoxic and further validated the activity of the CHK1 inhibitor (CHK1i) prexasertib in PARPi-sensitive and -resistant BRCA-mutant HGSC cells and xenograft mouse models. CHK1i monotherapy induced DNA damage, apoptosis, and tumor size reduction. We then conducted a phase 2 study (NCT02203513) of prexasertib in patients with BRCA-mutant HGSC. The treatment was well tolerated but yielded an objective response rate of 6% (1 of 17; one partial response) in patients with previous PARPi treatment. […] BRCA reversion mutation in previously PARPi-treated BRCA-mutant patients was not associated with resistance to CHK1i.
Among others, 1082 oncology drugs, both approved and investigational, were prioritized based on their status in clinical trial development. […] Drugs with average Z-AUC values less than -1.0 in all three cell lines were classified as "hits" resulting in 151 oncology drug hits. The screen also confirmed cross-resistance between olaparib and other PARPis (rucaparib, niraparib, and talazoparib) in PARPi-resistant PEO1/OlaR and PEO4.
[1] G. L. Lin, K. M. Wilson, M. Ceribelli, B. Z. Stanton, P. J. Woo, S. Kreimer, E. Y. Qin, X. Zhang, J. Lennon, S. Nagaraja, P. J. Morris, M. Quezada, S. M. Gillespie, D. Y. Duveau, A. M. Michalowski, P. Shinn, R. Guha, M. Ferrer, C. Klumpp-Thomas, S. Michael, C. McKnight, P. Minhas, Z. Itkin, E. H. Raabe, L. Chen, R. Ghanem, A. C. Geraghty, L. Ni, K. I. Andreasson, N. A. Vitanza, K. E.Warren, C. J. Thomas, M. Monje, Therapeutic strategies for diffuse midline glioma from high-throughput combination drug screening. Sci. Transl. Med. 11, (2019).
[2] T. M. Yamamoto, A. McMellen, Z. L. Watson, J. Aguilera, R. Ferguson, E. Nurmemmedov, T. Thakar, G. L. Moldovan, H. Kim, D. M. Cittelly, A. M. Joglar, E. P. Brennecke, H. Wilson, K. Behbakht, M. J. Sikora, B. G. Bitler, Activation of Wnt signaling promotes olaparib resistant ovarian cancer. Mol. Carcinog. 58, 1770 - 1782 (2019).
PROTOCOL TABLE (as described by Inglese J, Shamu CE and Guy RK. 2007)
SEQUENCE No. (e.g., 1, 2, 3, etc.); […] (e.g., Cells, Incubation, Reagent, etc.); VALUE; DESCRIPTION.
1; Compounds; 20nL; 1536-well white tissue culture-treated plates.
2; Cells; 5 uL; PEO1, PEO4, and PEO1/OlaR cells at 600 cells per well.
3; Incubation; 96 hr; 37C, 95% humidity, 5% CO2.
4; Reagent; 3 uL; CellTiter-Glo (Promega).
5; Incubation; 15 min; room temperature.
6; Detection; Luminescence, PHERAstar (BMG Labtech) plate reader.
NOTES (numbers refer to Sequence numbers above)
1. MIPE 5.0 compounds were acoustically dispensed by Echo Acoustic Liquid Handler (Beckman Coulter Life Sciences). Each compound was plated at an 11-point concentration range with 1:3 dilution. Bortezomib, a proteasome inhibitor (final concentration, 20 uM), was used as a positive.
2. PEO1, PEO4, and PEO1/OlaR were trypsinized and dispensed in 5 uLof growth medium using a Multidrop Combi dispenser at a density of 600 cells per well to allow compounds to be present during the exponential growth phase.
3. Plates were incubated for 96 hours at standard incubator conditions and covered by a stainless steel gasketed lid to prevent evaporation.
4. Three microliters of CellTiter-Glo (Promega) were added to each well.
5. Plates were incubated at room temperature for 15 min with a stainless-steel lid in place.
6. Luminescence readings were taken using PHERAstar (BMG Labtech). […]

[1] = measured here: PEO1 parental Z-AUC
Potency means the concentration at half of the fitted maximal effect.

Compound	Potency	Z-AUC [1]	Z-AUC (measured here: PEO4 Z-AUC)	Z-AUC
Cn1c(=O)c(F)c(Nc2ccc(I)cc2F)c2c(=O)n(C[C@@H](O)CO)cnc21	123 nM (active)	-1.86	-2.03	
Cc1ccc(-n2nc(C(C)(C)C)cc2NC(=O)Nc2ccc(OCCN3CCOCC3)c3ccccc23)cc1		0.786	0.35	0.154 (inactive)
CCCCNc1cc(C(=O)O)cc(S(N)(=O)=O)c1Oc1ccccc1		0.995	0.519	-0.665 (inactive)
Nc1nc2[nH]cc(CCc3ccc(C(=O)N[C@@H](CCC(=O)O)C(=O)O)cc3)c2c(=O)[nH]1		1.12	1.26	1.34 (inactive)
Cc1cc2c(C(C)C)c(O)c(O)c(C=O)c2c(O)c1-c1c(C)cc2c(C(C)C)c(O)c(O)c(C=O)c2c1O		0.604	0.413	1.05 (inactive)
Cc1cc(-c2ccc(CC(=O)Nc3ccc(-c4cccnc4)cc3)cc2)ccn1		0.679	0.307	1.38 (inactive)
S=C(NCc1ccc2c(c1)OCO2)N1CCN(c2ncnc3c2oc2ccccc23)CC1		-1.16	0.0465	-0.165 (inactive)
O=C(O)CCc1ccc(NCc2cccc(Oc3ccccc3)c2)cc1		1.54	1.47	1.62 (inactive)
OCCn1cc(-c2cnc3nnn(Cc4ccc5ncccc5c4)c3n2)cn1		0.0266	0.506	-0.182 (inactive)
CN1CCN(CCCN2c3ccccc3Sc3ccc(C(F)(F)F)cc32)CC1		0.224	0.215	0.668 (inactive)
NC[C@H](O)c1ccc(O)c(O)c1		-0.854	-0.505	-0.408 (inactive)
CC(C)C[C@H](NC(=O)[C@@H](O)[C@H](N)Cc1ccccc1)C(=O)O		0.368	0.252	0.8 (inactive)
Cc1cn[nH]c1		0.488	0.423	1.01 (inactive)
Cn1cc(-c2ccc3nnc(C(F)(F)c4ccc5ncccc5c4)n3n2)cn1		0.00451	0.204	-0.354 (inactive)
